Experiment [1] relates to Vero E6 infected with SARS-CoV-2. Put plainly: morphology score (similarity to uninfected cells); higher = more like uninfected cells. The following applies: 24 h.
For experiment [2] the test system is unchanged. Put plainly: SARS-CoV-2 infection rate relative to infected DMSO; higher = more infection, active = 60 or less. Conditions: 24 h.

The compound `CC(C)[C@@H]1CC[C@@H](C)C[C@H]1O` [levomenthol] (10 µM) returned a morphology score in experiment [1] of -0.181. The SARS-CoV-2 infection rate in experiment [2] was 108% (inactive).
For `CN1CCC[C@@H]1Cc1c[nH]c2ccc(CCS(=O)(=O)c3ccccc3)cc12` [eletriptan] (10 µM), in that order: 0.207 and 102% (inactive).
For `Cn1cc(C(F)(F)F)nc1-c1ccc(OCC(O)CNCCOc2ccc(O)c(C(N)=O)c2)cc1` (configuration not stated) (10 µM), in that order: -0.123 and 112% (inactive).
For `C=C1/C(=C\C=C2/CCC[C@]3(C)[C@@H]([C@H](C)/C=C/[C@H](C)C(C)(C)O)CC[C@@H]23)C[C@@H](O)C[C@@H]1O` [ercalcitriol] (10 µM), in that order: 0.0324 and 97.5% (inactive).
Regarding `COc1cc2ncnc(Nc3ccc(Cl)cc3F)c2cc1OC` (10 µM), in experiment [1], the morphology score was -0.174. In experiment [2], the SARS-CoV-2 infection rate is 117% (inactive).
For `CCCCCCCCCCCCCCCCOc1nc2ccc(C)cc2c(=O)o1` [cetilistat] (10 µM), in that order: -0.00505 and 104% (inactive).
For `O=S(=O)(c1ccccc1)c1cnc2c(N3CCNCC3)cccc2c1` (10 µM), in that order: -0.0691 and 106% (inactive).
For `CCCCCCCCCCCCCCOc1ccc(C(=O)O)o1` (0.833333 µM), in that order: 0.208 and 96.5% (inactive).
On to `Fc1ccccc1CNCc1ccc(-c2ccnc3[nH]ccc23)cc1` (10 µM), for which the morphology score in experiment [1] was -0.0487. Further, the SARS-CoV-2 infection rate in experiment [2] is 116% (inactive).
For `CN=c1nc(-c2ccccc2)n(-c2ccccc2)s1` (10 µM), in that order: -0.0414 and 97.5% (inactive).
For `COc1cc(C)c(/C=C/C(C)=C/C=C/C(C)=C/C(=O)O)c(C)c1C` [acitretin] (10 µM), in that order: -0.0971 and 116% (inactive).
For `CCOc1ccc2nc(SCCN3CCOCC3)[nH]c2c1` [afobazole] (10 µM), in that order: -0.0209 and 111% (inactive).
For `CNc1nc(-c2ccc3c(N)n[nH]c3c2)cc(N2C[C@@H](C(=O)NC3CCCCC3)CC[C@H]2C)n1` (0.833333 µM), the morphology score in experiment [1] amounted to 0.0384. In addition, the SARS-CoV-2 infection rate in experiment [2] is 106% (inactive).
For `Cn1ccnc1S` [methimazole] (10 µM), in that order: -0.0741 and 108% (inactive).
For `Cc1c(C(=O)NC2CCCCC2)sc2nc3ccc(N)cc3n12` (10 µM), in that order: 0.0842 and 105% (inactive).
For the compound `CCOc1ccc(-c2nc(-c3cccc4c3CCC4NCCO)no2)cc1OCC` (configuration not stated) (10 µM), the morphology score in experiment [1] stood at 0.847. In addition, in experiment [2], the SARS-CoV-2 infection rate is 12% (active).
For `NCCCNCCSP(=O)(O)O` [amifostine] (10 µM), in that order: 0.164 and 100% (inactive).
`CC(C)N(CCC(=O)c1ccc2ccccc2c1)Cc1ccccc1` (10 µM): the morphology score in experiment [1] came out at 0.0866. Besides, in experiment [2], the SARS-CoV-2 infection rate is 104% (inactive).
The compound `CCCN(C/C=C/I)C1CCc2cccc(O)c2C1` (configuration not stated) [8-hydroxy-PIPAT] (10 µM) registered a morphology score in experiment [1] of -0.0478. For the same compound, in experiment [2], the SARS-CoV-2 infection rate was 106% (inactive).
For `CC(C)=CCC[C@](C)(O)[C@H]1CC[C@]2(C)[C@@H]1[C@H](O)C[C@@H]1[C@@]3(C)CC[C@H](O)C(C)(C)[C@@H]3[C@@H](O)C[C@]12C` [hemomex-s] (10 µM), in that order: 0.173 and 104% (inactive).
For `CCCC(=O)C1(c2ccccc2)CCN(C(=O)[C@@H](Cc2ccc(OC)cc2)NC(=O)[C@@H](N)Cc2cncn2C)CC1` (10 µM), in that order: 0.106 and 98% (inactive).
For `CN1C[C@@H]2C[C@H]1CN2c1cc2c(cc1F)c(=O)c(C(=O)O)cn2C1CC1` [danofloxacin] (10 µM), in that order: 0.319 and 100% (inactive).
In turn, `O=C(O)CCCCC(=O)O` [adipic-acid] (10 µM) gave a morphology score in experiment [1] of -0.0456. The SARS-CoV-2 infection rate in experiment [2] is 105% (inactive).
For `O=C(O)/C=C/c1ccc(-c2ccc(O)c(C34CC5CC(CC(C5)C3)C4)c2)cc1` [adarotene] (10 µM), in that order: 0.00299 and 100% (inactive).
For `COCC[n+]1c2c(n(Cc3cnccn3)c1C)C(=O)c1ccccc1C2=O` (0.833333 µM), in that order: 0.0783 and 108% (inactive).
For `COc1ccc(CCC(=O)c2c(O)cc(O[C@@H]3O[C@H](CO)[C@@H](O)[C@H](O)[C@H]3O[C@@H]3O[C@@H](C)[C@H](O)[C@@H](O)[C@H]3O)cc2O)cc1O` [Neohesperidin dihydrochalcone (Nhdc)] (10 µM), in that order: 0.0549 and 99.5% (inactive).
Compound `Nc1ccc(-c2ccc3ncc4ccc(=O)n(-c5cccc(C(F)(F)F)c5)c4c3c2)cn1` [torin-2] (10 µM) came in with a morphology score in experiment [1] of 0.162. For the same compound, the SARS-CoV-2 infection rate in experiment [2] was 86.5% (inactive).
For `Oc1nc(O)c2cn[nH]c2n1` [oxypurinol] (10 µM), in that order: -0.157 and 111% (inactive).
For `O=C(c1ccc(Cl)cc1)N(Cc1ccccc1)C1CCCCC1` (10 µM), in that order: -0.00245 and 103% (inactive).
For `O=C(NCCCCN1CCN(c2cccc(Cl)c2Cl)CC1)c1ccc2c(c1)Cc1ccccc1-2` (10 µM), in that order: -0.00329 and 105% (inactive).
`CC1(C)C(/C=C/C=C/C=C/C=C2\N(CCCCS(=O)(=O)O)c3ccc4ccccc4c3C2(C)C)=[N+](CCCCS(=O)(=O)[O-])c2ccc3ccccc3c21` [indocyanine-green] (10 µM) displayed a morphology score in experiment [1] of 0.0305. For the same compound, the SARS-CoV-2 infection rate in experiment [2] is 109% (inactive).

Values taken from the supplement of paper PMC13380429.
